Measurements: the supplement of paper PMC10849652
Of roughly 7,900 targets only a part is listed; those with a hit were picked by preference. About 0.6% of all pairs of compound and target were hits.

compound: O=C(O)c1ccc2c(c1)nc(Nc1cccc(Cl)c1)c1ccncc12 [silmitasertib]; experiment: log2 fold change, soluble protein after heating vs DMSO (PISA); higher = thermal stabilisation; K562 cells, 10 uM, 30 min; active = over 0.2 and 3.5 SD of the protein, either way, in both replicates (recomputed)
How it was run: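 Soluble protein was defined as the supernatant after 21,000xg for 90 min. It came from K562 cells at 2×10^6 cells/mL given 10 μM compound for 30 min, heated in aliquots for 3 min across 48°C-58°C, pooled, and extracted in PBS with 0.5% NP-40 at 4°C, and was quantified by TMTpro 16plex LC-MS/MS with equalised channel sums. Thermal stability against control samples, from duplicates, is reported as log2 fold change.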

Sequence of UniProt Q13418 (Q13418 whole entry, looked up): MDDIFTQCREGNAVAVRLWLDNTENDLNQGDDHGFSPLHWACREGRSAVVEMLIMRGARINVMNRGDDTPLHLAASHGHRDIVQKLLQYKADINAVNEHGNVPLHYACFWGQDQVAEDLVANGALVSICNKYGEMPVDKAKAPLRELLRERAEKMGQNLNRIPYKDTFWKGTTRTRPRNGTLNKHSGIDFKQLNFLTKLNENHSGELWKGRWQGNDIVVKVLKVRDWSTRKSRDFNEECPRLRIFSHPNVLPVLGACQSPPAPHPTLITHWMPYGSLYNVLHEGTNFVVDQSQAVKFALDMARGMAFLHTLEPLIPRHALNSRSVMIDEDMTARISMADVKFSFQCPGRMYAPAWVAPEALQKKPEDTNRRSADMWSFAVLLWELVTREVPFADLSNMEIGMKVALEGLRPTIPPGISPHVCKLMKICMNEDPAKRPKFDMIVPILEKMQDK
Sequence of UniProt O94822 (O94822 whole entry, looked up): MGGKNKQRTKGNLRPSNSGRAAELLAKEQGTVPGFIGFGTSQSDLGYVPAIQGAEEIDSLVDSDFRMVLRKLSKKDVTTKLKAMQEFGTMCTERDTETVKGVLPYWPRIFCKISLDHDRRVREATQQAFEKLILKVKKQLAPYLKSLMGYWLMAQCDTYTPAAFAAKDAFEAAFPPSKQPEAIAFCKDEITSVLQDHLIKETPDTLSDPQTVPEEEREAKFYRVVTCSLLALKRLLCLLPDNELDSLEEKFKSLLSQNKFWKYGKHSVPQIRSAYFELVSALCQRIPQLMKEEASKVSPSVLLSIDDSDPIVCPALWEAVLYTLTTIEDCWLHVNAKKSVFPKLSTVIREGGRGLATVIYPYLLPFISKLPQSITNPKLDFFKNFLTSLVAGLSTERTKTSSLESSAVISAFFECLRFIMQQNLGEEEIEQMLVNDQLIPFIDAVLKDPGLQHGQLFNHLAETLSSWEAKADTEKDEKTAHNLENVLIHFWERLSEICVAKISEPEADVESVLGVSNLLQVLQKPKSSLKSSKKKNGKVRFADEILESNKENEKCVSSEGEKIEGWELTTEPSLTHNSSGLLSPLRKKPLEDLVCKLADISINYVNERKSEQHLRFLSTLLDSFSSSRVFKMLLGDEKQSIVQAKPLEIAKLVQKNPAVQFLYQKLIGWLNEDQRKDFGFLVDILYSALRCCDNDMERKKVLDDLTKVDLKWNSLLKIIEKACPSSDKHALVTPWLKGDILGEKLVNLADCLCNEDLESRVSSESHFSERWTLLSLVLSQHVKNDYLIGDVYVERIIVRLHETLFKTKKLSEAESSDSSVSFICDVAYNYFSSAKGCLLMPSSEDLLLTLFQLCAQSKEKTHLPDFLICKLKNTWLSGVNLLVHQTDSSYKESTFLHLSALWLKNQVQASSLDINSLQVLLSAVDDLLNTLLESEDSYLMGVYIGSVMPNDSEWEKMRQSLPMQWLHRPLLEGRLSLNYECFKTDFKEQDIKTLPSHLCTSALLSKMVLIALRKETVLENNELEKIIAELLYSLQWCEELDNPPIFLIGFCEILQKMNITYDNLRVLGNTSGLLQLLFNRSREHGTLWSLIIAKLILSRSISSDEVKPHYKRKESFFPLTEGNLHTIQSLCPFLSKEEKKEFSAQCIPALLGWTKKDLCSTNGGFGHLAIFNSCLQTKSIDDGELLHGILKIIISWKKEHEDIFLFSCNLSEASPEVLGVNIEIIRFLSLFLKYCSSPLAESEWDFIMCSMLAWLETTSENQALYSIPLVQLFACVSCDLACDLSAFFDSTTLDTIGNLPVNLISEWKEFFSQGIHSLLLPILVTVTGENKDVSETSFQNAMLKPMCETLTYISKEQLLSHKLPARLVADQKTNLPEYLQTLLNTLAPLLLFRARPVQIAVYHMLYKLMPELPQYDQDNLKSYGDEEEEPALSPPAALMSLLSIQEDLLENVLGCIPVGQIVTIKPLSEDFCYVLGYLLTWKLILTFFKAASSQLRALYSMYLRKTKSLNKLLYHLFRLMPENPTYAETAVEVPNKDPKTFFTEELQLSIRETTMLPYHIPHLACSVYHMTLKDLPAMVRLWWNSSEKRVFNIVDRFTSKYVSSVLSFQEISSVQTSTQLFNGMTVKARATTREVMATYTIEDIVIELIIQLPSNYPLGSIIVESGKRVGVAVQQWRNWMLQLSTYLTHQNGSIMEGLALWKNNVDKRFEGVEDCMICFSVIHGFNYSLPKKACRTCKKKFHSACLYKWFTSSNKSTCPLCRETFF
Sequence of UniProt Q9H3U5 (Q9H3U5 whole entry, looked up): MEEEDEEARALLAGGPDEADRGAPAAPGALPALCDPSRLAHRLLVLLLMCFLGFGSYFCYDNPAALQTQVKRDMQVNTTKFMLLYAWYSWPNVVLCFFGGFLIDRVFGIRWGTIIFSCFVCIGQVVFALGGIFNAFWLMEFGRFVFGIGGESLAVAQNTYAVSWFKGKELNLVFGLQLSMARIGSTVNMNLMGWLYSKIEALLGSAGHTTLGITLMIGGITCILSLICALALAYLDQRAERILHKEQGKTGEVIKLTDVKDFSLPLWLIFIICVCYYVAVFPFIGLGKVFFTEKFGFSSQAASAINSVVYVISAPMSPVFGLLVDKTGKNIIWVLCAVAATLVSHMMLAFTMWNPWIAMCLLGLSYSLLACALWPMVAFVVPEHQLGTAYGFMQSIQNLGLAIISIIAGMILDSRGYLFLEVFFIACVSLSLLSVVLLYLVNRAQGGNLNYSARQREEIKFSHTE
Sequence of UniProt O43934 (O43934 whole entry, looked up): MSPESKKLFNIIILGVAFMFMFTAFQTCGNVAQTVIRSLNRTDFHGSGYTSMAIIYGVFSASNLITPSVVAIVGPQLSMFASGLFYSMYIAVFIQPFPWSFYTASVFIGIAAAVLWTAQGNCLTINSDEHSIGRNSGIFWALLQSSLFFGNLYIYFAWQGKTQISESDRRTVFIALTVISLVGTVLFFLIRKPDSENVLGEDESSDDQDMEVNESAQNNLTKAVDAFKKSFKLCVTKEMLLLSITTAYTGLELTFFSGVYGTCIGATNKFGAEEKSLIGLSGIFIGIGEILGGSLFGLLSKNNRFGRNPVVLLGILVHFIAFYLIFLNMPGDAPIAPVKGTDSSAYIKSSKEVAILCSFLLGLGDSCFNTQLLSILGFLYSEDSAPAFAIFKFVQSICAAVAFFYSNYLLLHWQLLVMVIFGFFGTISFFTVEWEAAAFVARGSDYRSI
Sequence of UniProt Q32MZ4 (Q32MZ4 whole entry, looked up): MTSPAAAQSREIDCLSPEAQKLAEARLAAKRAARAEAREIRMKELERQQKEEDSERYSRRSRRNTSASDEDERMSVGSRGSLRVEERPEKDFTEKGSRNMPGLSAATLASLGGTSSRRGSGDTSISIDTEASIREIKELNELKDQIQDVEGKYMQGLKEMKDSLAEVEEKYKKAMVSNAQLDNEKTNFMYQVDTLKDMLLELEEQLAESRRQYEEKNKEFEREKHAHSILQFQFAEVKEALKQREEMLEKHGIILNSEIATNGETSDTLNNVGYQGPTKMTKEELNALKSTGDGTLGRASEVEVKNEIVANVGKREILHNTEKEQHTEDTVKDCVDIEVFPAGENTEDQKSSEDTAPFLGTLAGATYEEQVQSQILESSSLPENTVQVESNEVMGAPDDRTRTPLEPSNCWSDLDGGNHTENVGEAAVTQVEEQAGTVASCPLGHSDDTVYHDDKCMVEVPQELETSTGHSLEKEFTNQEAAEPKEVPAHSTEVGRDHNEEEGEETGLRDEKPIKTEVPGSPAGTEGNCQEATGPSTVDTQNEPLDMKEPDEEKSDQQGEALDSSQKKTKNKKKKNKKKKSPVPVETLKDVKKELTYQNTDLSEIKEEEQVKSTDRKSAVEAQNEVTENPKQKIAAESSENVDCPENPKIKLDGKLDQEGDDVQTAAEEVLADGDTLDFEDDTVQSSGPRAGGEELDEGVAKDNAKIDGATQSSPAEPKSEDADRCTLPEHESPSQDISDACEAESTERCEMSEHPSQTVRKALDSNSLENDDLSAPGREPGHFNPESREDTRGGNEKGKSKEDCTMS
Sequence of UniProt Q14681 (Q14681 whole entry, looked up): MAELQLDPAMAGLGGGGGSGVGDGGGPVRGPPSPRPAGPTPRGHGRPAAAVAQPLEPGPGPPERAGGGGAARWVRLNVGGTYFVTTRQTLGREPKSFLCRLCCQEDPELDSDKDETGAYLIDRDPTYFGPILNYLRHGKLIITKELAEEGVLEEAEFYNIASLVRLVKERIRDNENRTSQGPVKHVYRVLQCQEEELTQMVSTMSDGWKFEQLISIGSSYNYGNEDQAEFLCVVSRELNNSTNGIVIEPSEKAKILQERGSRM
Sequence of UniProt P02545 (P02545 whole entry, looked up): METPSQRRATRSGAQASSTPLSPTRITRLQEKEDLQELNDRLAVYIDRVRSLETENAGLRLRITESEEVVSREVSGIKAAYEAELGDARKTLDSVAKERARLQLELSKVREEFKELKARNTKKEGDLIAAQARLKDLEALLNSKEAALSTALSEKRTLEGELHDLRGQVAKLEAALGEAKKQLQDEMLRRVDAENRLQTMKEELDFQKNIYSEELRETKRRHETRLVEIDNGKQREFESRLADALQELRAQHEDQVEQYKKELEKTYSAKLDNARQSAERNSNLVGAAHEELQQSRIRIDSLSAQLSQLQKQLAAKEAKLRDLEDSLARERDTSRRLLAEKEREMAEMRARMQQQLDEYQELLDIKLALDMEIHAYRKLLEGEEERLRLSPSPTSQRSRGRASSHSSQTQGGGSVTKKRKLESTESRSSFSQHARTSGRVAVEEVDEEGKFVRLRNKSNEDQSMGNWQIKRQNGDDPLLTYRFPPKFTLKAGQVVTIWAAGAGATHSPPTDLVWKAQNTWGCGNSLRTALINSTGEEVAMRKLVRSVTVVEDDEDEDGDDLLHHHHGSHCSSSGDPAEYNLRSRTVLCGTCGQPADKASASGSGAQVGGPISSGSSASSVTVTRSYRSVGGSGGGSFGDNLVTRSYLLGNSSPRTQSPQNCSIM
Sequence of UniProt Q5XKP0 (Q5XKP0 whole entry, looked up): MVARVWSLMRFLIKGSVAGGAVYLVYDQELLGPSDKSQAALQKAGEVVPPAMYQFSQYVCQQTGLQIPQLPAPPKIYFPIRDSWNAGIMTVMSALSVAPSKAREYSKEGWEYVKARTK

log2 fold change, inactive:
LMNA (UniProt P02545) 0.015
MAP4 (UniProt E7EVA0) 0.003
LMBRD1 (UniProt Q9NUN5) -0.028
MFSD11 (UniProt O43934) 0.044
KLHL18 (UniProt O94889) -0.029
L2HGDH (UniProt Q9H9P8) 0.15
INPP1 (UniProt P49441) -0.042
MAPKAPK2 (UniProt P49137) 0.06
LRRFIP1 (UniProt Q32MZ4) 0.049
LTN1 isoform 3 (UniProt O94822) 0.035
MARK3 (UniProt P27448) -0.02
MICOS13 (UniProt Q5XKP0) -0.02
MAP1LC3B2 (UniProt A6NCE7) -0.015
MFSD1 isoform 6 (UniProt Q9H3U5) -0.008
KPNA6 (UniProt O60684) 0.219
LPIN1 isoform 7 (UniProt Q14693) -0.139
LAMP2 (UniProt P13473) 0.005
MCCC2 (UniProt Q9HCC0) 0.025
MED17 (UniProt Q9NVC6) 0.074
IPO9 (UniProt Q96P70) 0.164
KCTD2 (UniProt Q14681) 0.119
MCL1 (UniProt Q07820) 0.034
ILK (UniProt Q13418) -0.003
